# Pf growth 48h: inhibits P. falciparum growth in the first generation, 48 h; P. falciparum luciferase growth in erythrocytes, 48 h; Potency, µM (highest dose often 28.7 µM), hits mostly inhibitors; 310,000 compounds, 5.9% hits; AID 504832
#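 Read-out is firefly luciferase luminescence from an integrated reporter in P. falciparum, so falling signal marks reduced parasite growth. Infected erythrocytes were at 2% hematocrit and 0.1% parasitemia (final) in Albumax-supplemented RPMI 1640.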
# Pf growth 96h: P. falciparum growth inhibition at 96 hour, primary screen for plastid delayed-death inhibitors | P. falciparum luciferase reporter growth, 96 h | Potency, µM (top dose mostly 28.7 µM), actives largely listed as inhibitors | 320,000 compounds, 6.9% hits | AID 504834
#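 P. falciparum expressing integrated firefly luciferase grown in erythrocytes (2% hematocrit, 0.05% parasitemia final) with compounds for 96 hours at 37 C, 5% CO2. Growth inhibition read as loss of luminescence after adding luciferase detection reagent.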
# Sm TGR block: inhibitors of Schistosoma mansoni thioredoxin glutathione reductase. AID 485364. Potency, µM (highest dose often 114 µM), usual class: inhibitors. purified TGR, DTNB reduction, TNB absorbance 405 nm. 360,000 compounds, 3% hits. Q962Y6; further: nearly all actives have a fitted effect of over 60% in size
#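 TGR 20 nM + NADPH 100 uM (dispensed conc.), cpd preinc 15 min RT; start with NADPH (500 uM addition) then DTNB (15 mM addition). Kinetic TNB absorbance, 405 nm filter. Four-parameter Hill fit across titration.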
# FBPA Giardia inh: blocks Giardia fructose-bisphosphate aldolase activity; purified Giardia FBPA; Potency, µM (highest dose often 59.6 µM), usual class: inhibitors; 290,000 compounds, 0.71% hits; further: nearly all actives have a fitted effect of over 55% in size
# Target sequence (A8B2U2 whole entry, looked up): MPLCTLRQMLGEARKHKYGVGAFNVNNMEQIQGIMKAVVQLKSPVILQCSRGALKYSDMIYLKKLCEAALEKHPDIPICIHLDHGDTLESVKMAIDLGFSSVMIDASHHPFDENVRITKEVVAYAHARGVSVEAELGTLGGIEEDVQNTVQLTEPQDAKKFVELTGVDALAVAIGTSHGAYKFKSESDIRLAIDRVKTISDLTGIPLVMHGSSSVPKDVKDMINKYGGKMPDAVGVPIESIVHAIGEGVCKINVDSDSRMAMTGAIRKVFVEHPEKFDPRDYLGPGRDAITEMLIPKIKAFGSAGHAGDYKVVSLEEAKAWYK
#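 Giardia FBPA (40 nM reagent) was preincubated 10 min at RT with compound (up to 57.5 uM final), then substrate plus GAPDH/TPI/NAD/arsenate coupling system with diaphorase/resazurin was added; resorufin fluorescence (525/598 nm) was read after 20 min.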
# HCMV inh: inhibitors of human cytomegalovirus; 410,000 compounds, 4.5% hits; activity change, negative = inhibition, % at 57.5 µM; HFF cells, HCMV-luciferase reporter, 72 h; active compounds read low; in the data active means activity change below about -60%; inconclusive means no clear call, values can overlap the other calls; inactive means above about -39%
#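 Luciferase read-out from HCMV-luciferase-infected HFFs (MOI 1 PFU/cell) 72 h post infection at 37C; compounds added after 16 h cell attachment; activity normalized between buffer-only basal and Salinomycin (10uM) inhibitor controls.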
# A number is an active result; i = inactive; ? = inconclusive; nt = no result given; [ ] = remark or other dose. Compounds with a hit are over-represented: about 14% of the library has one in this group of screens. Unless noted, the call rests on the fitted dose curve; in most records, active means well fitted curve in the direction sought with a large enough effect; inconclusive means small, poorly fitted or top-dose-only effect, or another doubt; inactive means no such curve, though single readings can be large; an effect the other way counts as inactive or inconclusive.
SMILES,Pf growth 48h,Pf growth 96h,Sm TGR block,FBPA Giardia inh,HCMV inh
CCNc1ncc2nc(-c3cccc(C#N)c3)c(=O)n(C)c2n1,nt,nt,nt,i,nt
COc1ccc(NC(=O)c2ccc3c(SCC(=O)O)c4c(nc3c2)CCC4)c(OC)c1,nt,nt,i,nt,i
Oc1ccc(F)c2cccnc12,?,15µM,i,?,i
CSCCC(NC(=O)c1ccccc1)C(=O)NCCCSc1ccccc1 (centres undefined),?,?,i,nt,i
CCN(CCCNC(=O)CCc1nc(-c2ccc(OC)cc2)no1)c1cccc(C)c1,nt,13µM,i,i,i
CCOC(=O)c1cnc(-n2nc(C)cc2C)nc1NCCc1ccccc1,4.15µM,i,i,i,-92.4
CCC1(C)Cc2nc(Cl)c(C#N)cc2CO1 (centres undefined),i,i,?,i,?
O=C(CSc1nc2ccccc2c(=O)[nH]1)Nc1cccc([N+](=O)[O-])c1,i,1.2µM,i,i,i
Cc1ccc(C(=O)O/N=C(\N)c2ccccn2)cc1,?,i,i,i,-69
COc1ccc(CCn2c(C)cc(C(=O)CSc3nnc(N)s3)c2C)cc1,?,9.3µM,i,i,nt
O=C(NNC(=O)c1cc(-c2ccncc2)nc2ccccc12)Nc1ccc(F)cc1,?,i,i,i,i
COc1cc(C(=O)OCC(C)=O)ccc1OCc1c(C)noc1C,i,i,i,i,i
O=C(COC(=O)c1ccc(S(=O)(=O)C(F)F)cc1)Nc1ccccc1C(=O)NC1CC1,i,i,i,nt,i
c1ccc(-c2nnc3sc(CN4CCc5ccccc54)cn23)cc1,10.4µM,?,i,i,i
CCS(=O)(=O)c1nc2ccccc2n1CC(=O)N1CCCCC1,i,10µM,i,i,i
COc1ccc(NC(=O)CN2C(=O)C3CC=CCC3C2=O)cc1Cl (centres undefined),nt,nt,nt,nt,i
Cc1cc(=O)[nH]c(SCC(=O)C23CC4CC(CC(C4)C2)C3)c1C#N,i,i,16µM,i,i
CCOc1ccc(S(=O)(=O)Nc2ccc3c(c2)N(C(C)=O)CCC3)cc1,nt,nt,?,nt,i
CC1CCCN(S(=O)(=O)c2ccc(S(=O)(=O)N3CCCN(Cc4ccccc4)C3)cc2)C1 (centres undefined),nt,nt,i[11.4 µM],i,i
COCCNC(=O)C(NC(=O)C1CCCCC1)C(C)C (centres undefined),i,0.738µM,i,i,i
CCOc1ccc(C2OC34CCCCC3C(C#N)(C#N)C2(C#N)C(=N)O4)cc1OC (centres undefined),i,nt,50µM,?,nt
COc1cc(CNC2CCCCCCC2)cc(Br)c1OCC#N,?,i,i,i,?
COC(=O)CNC(=O)c1cc(-c2ccncc2)nc2c(C)c(Cl)ccc12,?,i,i,i,i
Cc1cc2oc(=O)cc(Cn3nnc(-c4ccc(Cl)cc4)n3)c2cc1C(C)C,12µM,?,i,i,nt
Oc1ccc(Br)cc1/C=N/n1cnc2ccccc21,3.29µM,2.33µM,i,i,i
SMILES,Pf growth 48h,Pf growth 96h,Sm TGR block,FBPA Giardia inh,HCMV inh
CCOC(=O)C1=CCC(c2cccc(C)c2)N(S(=O)(=O)c2ccc(C)cc2)C1 (centres undefined),nt,nt,nt,nt,i
O=c1[nH]c2cc3c(cc2cc1CN(Cc1cccnc1)Cc1nnnn1Cc1ccco1)OCCO3,nt,?,14.1µM,?,i
Cc1cccc(NC(=O)C2CCN(C(=O)N3CCOc4ccccc43)CC2)c1C,?,14.7µM,i,i,i
COc1ccc(-n2c(COc3ccccc3)n[nH]c2=S)cc1,i,?,i,?,i
CC(C)N1CCc2c(sc(NC(=O)c3ccc(C(=O)c4ccccc4)cc3)c2C(N)=O)C1,13.1µM,?,i,nt,i
O=C1C2C3C=CC(C3)C2C(=O)N1c1ccc2c(c1)OCO2 (centres undefined),i,i,i,i,i
CCCSc1ccc([C@H]2N[C@@](Cc3ccccc3)(C(=O)OC)[C@H]3C(=O)N(CC)C(=O)[C@@H]23)cc1,1.5µM,1µM,i,nt,i
CCOC(=O)C1=C(C)Nc2nc(SCC(=O)OC)nn2C1c1cc(F)cc(F)c1 (centres undefined),?,?,i,i,i
OC(c1cc(C(F)(F)F)nc2c(Cl)cc(Cl)cc12)C1CCCCN1 (centres undefined),0.013µM,0.0033µM,i,i,i
COC(=O)[C@@H]1[C@@H](CO)[C@@H]2Cn3c(ccc(Br)c3=O)[C@H]1N2CCc1ccccc1,nt,nt,nt,nt,i
Cc1ccc(F)cc1NC(=O)c1sc2ncn(CC(=O)N3CCN(c4ccccn4)CC3)c(=O)c2c1C,i,15µM,i,nt,i
CC1(Cc2ccc(Cl)cc2)C(=O)Nc2ccc(-c3cccnc3)cc21 (centres undefined),nt,nt,nt,nt,-66
CCOC(=O)N1CCN(S(=O)(=O)N2CCCC(C(=O)NCc3cc(OC)ccc3OC)C2)CC1 (centres undefined),nt,nt,i,nt,?
CN(Cc1ccc(OC(F)F)cc1)C(=O)c1cccc(S(=O)(=O)N2CCN(Cc3ccccc3)CC2)c1,nt,nt,nt,nt,-92
CCOC(=O)c1ccc(NC(=O)c2ccc(NC(=O)c3ccccc3)cc2)cc1,nt,i,i,i,i
CCc1ccc(C(=O)NC(=S)Nc2ccc(N3CCOCC3)cc2)cc1,?,?,?,i,-89
COc1ccc(CCNc2nc(N3CCOCC3)nc(N3CCOCC3)n2)cc1OC,i,i,i,i,i
COc1ccccc1NC(=O)NCCCCc1ccccc1,?,?,i,i,i
Cc1cccc(OCC(=O)Nc2ccc(N3CCCC3)cc2)c1C,10.4µM,i,31.6µM,i,i
CCOc1ccc2cc(C3CC(c4ccco4)=NN3S(C)(=O)=O)c(=O)[nH]c2c1 (centres undefined),i,i,3.2µM,i,i
COC(=O)c1ccc2nc(-c3ccc(Cl)cc3)c(Cc3ccsc3)n2c1,nt,nt,nt,nt,i
CCCCNc1ccc2c(c1)OC[C@H](CC(C)C)NS2(=O)=O,nt,nt,nt,nt,i
CCOc1ccc(C(=O)NCC(=O)NCC(c2cccs2)N2CCOCC2)cc1 (centres undefined),i,i,i,nt,i
O=C(O)c1ccc(C(=O)c2cc([N+](=O)[O-])cc([N+](=O)[O-])c2)cc1,nt,nt,nt,nt,i
CCC[C@H]1[C@@H](NS(=O)(=O)c2cc(Cl)cc(Cl)c2)CC[C@@]23CCCN2C(=O)CCC[C@@H]13,nt,nt,nt,nt,i
SMILES,Pf growth 48h,Pf growth 96h,Sm TGR block,FBPA Giardia inh,HCMV inh
COc1ccc(N/C=C/c2nc(SC)nnc2C)cc1,i[5.75 µM],?,i,i,-86
CCOc1c(Br)cc(CNC2CCCCCCC2)cc1OC,10.4µM,i,i,i,i
COc1cccc(/C=N/NC(=O)c2ccoc2C)c1O,?,?,i,i,-81.8
COc1ccccc1NC(=S)N(Cc1ccco1)Cc1cc2cc(C)ccc2[nH]c1=O,12µM,?,i,i,-61
Cc1cnc(CNc2ncncc2-c2ccccc2C)cn1,nt,nt,nt,i,nt
Cc1ccc(S(=O)(=O)N2C[C@]3(O)C[C@@H]4C(=O)N(c5ccccc5)C(=O)[C@@H]4C[C@]3(OC(=O)Nc3c(C)noc3C)C2)cc1,nt,nt,nt,nt,i
CCc1ccc(N(C)S(=O)(=O)c2ccc3[nH]cc(C(=O)NCCN4CCOCC4)c(=O)c3c2)cc1,nt,?,i,i,?
Cc1c(C(=O)Nc2ccc(-c3nnc4n3CCCCC4)cc2)oc2ccc(Br)cc12,i,i,i,i,?

# From PubChem BioAssay
